# Experimental data reported in PubChem BioAssay AID2158 (National Center for Advancing Translational Sciences (NCATS), 2009).
# Inconclusive results are not listed. A number with no mark means an inactive call. Calls of active or inactive are those of the source. Calls come from the whole dose curve; as a rule, active = well fitted inhibition curve with a large enough effect; inconclusive = small, poorly fitted or top-dose-only effect; inactive = no such curve, though single readings can be large or run the other way.
# Target: Cruzipain (Trypanosoma cruzi) (UniProt P25779)
# Test: Confirmation qHTS Assay for Inhibitors of Cruzain; note: nearly all actives have a fitted effect of over 40% in size;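 for activity change, negative = inhibition: plate controls were uninhibited enzyme control for no effect and buffer wells lacking enzyme for full effect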
# Settings: purified cruzain, Z-FR-AMC fluorescence, 0.01% Triton
# How it was run: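 Reaction progress from the 60 s rise in AMC fluorescence (ex 360, em 450 nm) after adding 2 uM Z-FR-AMC. Before this, 1.5 nM cruzain sat 15 min at room temperature with compound in pH 5.5 acetate buffer with 5 mM DTT and 0.01% Triton X-100.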
# Potency is the fitted concentration of half-maximal effect.
# Sequence of Cruzipain (Trypanosoma cruzi) (P25779 123-467 limits assumed): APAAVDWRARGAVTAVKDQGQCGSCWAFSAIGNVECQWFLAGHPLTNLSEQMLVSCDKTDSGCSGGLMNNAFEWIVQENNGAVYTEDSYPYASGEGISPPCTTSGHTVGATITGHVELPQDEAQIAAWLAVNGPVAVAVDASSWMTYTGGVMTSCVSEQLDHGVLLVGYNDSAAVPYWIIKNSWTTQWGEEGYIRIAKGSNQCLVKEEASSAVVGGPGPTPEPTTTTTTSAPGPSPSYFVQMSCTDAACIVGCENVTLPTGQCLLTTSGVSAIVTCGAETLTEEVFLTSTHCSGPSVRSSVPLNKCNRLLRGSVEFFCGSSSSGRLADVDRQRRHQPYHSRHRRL
Structure (SMILES),Potency,"activity change, negative = inhibition"
CCOc1ccc(C(=O)COC(=O)CNC(=O)C2CCCCC2)cc1,3.16 µM (active),
Cc1cccc(Cn2cc(/C=C(/C#N)C(=O)Nc3cccc(Cl)c3)c3ccccc32)c1,,-2.85%
O=C(NC(=S)Nc1cccc(Cl)c1N1CCCC1)c1ccc(-c2cccc([N+](=O)[O-])c2)o1,,-8.07%
COc1ccc(OC)c(C(=O)COC(=O)CNC(=O)C2CCCCC2)c1,7.08 µM (active),
CC(C)Nc1nc(C#N)nc(NC(C)C)n1,28.2 µM (active),
COc1ccc(/C=N/NC(=O)c2ccc(Br)cc2)cc1Cn1cc(Cl)cn1,,-13.6%
CCN(c1ccccc1)c1nc(C#N)nc(N(CC)c2ccccc2)n1,5.01 µM (active),
O=C(CNC(=O)C1CCCCC1)OCC(=O)c1ccc([N+](=O)[O-])cc1,2.82 µM (active),
COc1ccc(Nc2nc(C#N)nc(NC3CCCC3)n2)cc1,0.447 µM (active),
O=C(NCCc1nc2ccccc2n1CCCOc1ccc(Cl)cc1)C1CCCCC1,0.891 µM (active),
CC(C)Nc1nc(C#N)nc(Nc2ccccc2)n1,0.891 µM (active),
CCCn1c(SCC(=O)N2CC(=O)Nc3ccccc32)nc2ccccc21,28.2 µM (active),
COC(=O)CCC(C)C1CCC2C3CC[C@H]4CC(O)CC[C@@]4(C)C3CC(O)[C@]12C (stereo partly drawn),,-8.27%
O=C(COC(=O)CNC(=O)C1CCCCC1)Nc1ccccc1Cl,3.98 µM (active),
Cc1cccc(C(=O)NCC(=O)OCC(=O)c2ccc3ccccc3c2)c1,12.6 µM (active),
CCC(C(=O)NC1CCCCC1)n1c(SCc2cccc(F)c2)nc2ccncc21 (stereo not drawn),6.31 µM (active),
Cc1ccc(O/C=C2/Nn3c(nnc3-c3cc(-c4ccccc4)n[nH]3)S2)cc1,,-1.56%
O=C(Nc1ccc(N2CCCC2)cc1)c1ccc(Br)o1,,-25%
O=C(Nc1ccc(-n2nncc2-c2ccccc2)cc1)c1ccccc1,,-9.78%
CC(C)CCNC(=O)Cn1c(SCc2cccc(F)c2)nc2ccncc21,14.1 µM (active),
N#Cc1nc(NCC(F)F)c2ncn(-c3cc(F)cc(F)c3)c2n1,0.0562 µM (active),
NC(=S)N/N=C\c1ccc(-c2cccc(Cl)c2Cl)o1,1 µM (active),
COc1ccc(-c2cc(C#N)nc(N3CCN(C)CC3)n2)cc1,,-11.8%
